Reference: ChEMBL document CHEMBL3988442, “University of Dundee, Small-Polar-MMV Screening Library” (2021)
Among all 48,000 compounds or so, about 13,000 (27%) showed an effect of 50% or more. This is one part of the list.

These compounds were tested on Wolbachia pipientis (assay: Anti-Wolbachia Cell-Based Screen). Conditions: 5 µM.
Type: functional
Design: scale not given: in the data most compounds retested in dose-response had high values

Structure (SMILES) | Percent Effect [%]
CC(NCCn1cccn1)c1ccc(F)cc1F (stereo not given) | 14.02
CC(C)Nc1cccc(C(=O)NCC(O)c2cccc(F)c2)c1 (stereo not given) | -13.04
CCc1ccc(CN2CCc3ncnc(N4CCOCC4)c3CC2)o1.O=C(O)C(F)(F)F | 10.74
Cc1ccc(C(=O)N2CCN(C)C3(CCC(=O)N(C)CC3)C2)c(F)c1 (stereo not given) | 104.4
CC(C)(C)n1cc(C#N)cc1NC(=O)CCNC(=O)c1ccco1 | -15.76
CCOc1ccc(CN(CCOC)c2nc(C)nc3oc(C)nc23)cc1 | -12.59
O=S(=O)(CCCS(=O)(=O)c1ccc2c(c1)OCCCO2)c1ccccc1 | -9.516
CC(C)NC(=O)c1ccc(NC(=O)NC(C)c2ccccn2)cc1 (stereo not given) | -7.886
Cc1cccc(C(=O)N2CCCCC2c2ccc(CN(C)C)cc2)c1 (stereo not given) | 14.25
COc1cc(C)ccc1OCc1nc(C(=O)N2CCCC2)co1 | 0.1288
Cc1ccc(C)c(CC(=O)Nc2cccc(C(=O)N(C)C)n2)c1 | -5.2
CCCc1cc(N2CCCCC2Cn2cc(C)cn2)n2ncnc2n1 (stereo not given) | -0.9521
N#Cc1ccc(Cl)cc1N1CCC(OC2CCOCC2)CC1 | 1.592
O=C(CN1CCOc2ccccc2C1)N1Cc2cnn(CCO)c2C1 | 6.512
Cn1cccc1C(=O)N1CCCN(CCCc2ccccc2)CC1 | 5.768
COCCOc1ncccc1CNCc1c(C)nn(C)c1N(C)C | 5.631
COc1ccc(OCCNC(=O)c2ccc3c(=O)[nH][nH]c(=O)c3c2)cc1 | 4.909
c1cncc(-c2noc(CCNc3ncnc4c3CCNCC4)n2)c1 | -0.2436
CN1CSC[C@H]1C(=O)N1CCC(Cc2ccccc2F)CC1 | -34.6
CC(C)N(C)Cc1nnc2n1CCN(Cc1ccncc1)CC2.O=C(O)C(F)(F)F.O=C(O)C(F)(F)F.O=C(O)C(F)(F)F | -8.532

Structure (SMILES) | Percent Effect [%]
CSC(C)C(=O)NCc1ccc(-n2cncn2)nc1 (stereo not given) | -9.599
CN1CCN(CCO)C(=O)C12CCN(c1nccs1)CC2 | 3.933
Cc1nnc(-c2cccc(N3CCC(NC(C)CC(C)C)CC3)c2)s1 (stereo not given) | 13.1
CC(c1nc(C(C)(C)C)no1)N1CCN(c2ccc(C#N)cn2)CC1 (stereo not given) | 105.6
c1cc(-c2nnc(C3(c4ccc5c(c4)OCO5)CCOCC3)o2)ccn1 | -12.56
Cc1noc([C@@H]2C[C@H]3OCC[C@H]3N(Cc3cc(C)c(C)o3)C2)n1.O=C(O)C(F)(F)F | -0.5348
Cc1oc(-c2ccco2)nc1CC(=O)NCC(C)(C)N(C)C | -56.87
CC(CNC(=O)C1(c2ccc(F)cc2)CC1)CN1CCCC1=O (stereo not given) | -3.318
O=C(CO)N1CC2(CCN(c3ccccc3)C2)C1 | -2.652
Cc1ncsc1CCN(C)C(=O)CN1CC2(CCCC2)CC1=O | -2.773
O=C(NC1CC(=O)N(C2Cc3ccccc3C2)C1)c1cc[n+]([O-])cc1 (stereo not given) | 5.46
CC(c1ccccc1)N(C)CC(=O)NCCC#N (stereo not given) | 10.46
Cc1cc(C)n(CC(C)CNC(=O)N(C)Cc2ccco2)n1 (stereo not given) | 23.18
OC1CCCOC12CCN(Cc1nnc(-c3cccnc3)o1)CC2 (stereo not given) | -12.47
CC(Cn1cccn1)NC(=O)Nc1nncs1 (stereo not given) | 94.45
CN1Cc2ccccc2N(CC(O)C(F)(F)F)CCC1=O (stereo not given) | 95.04
COc1ccc(C(O)C(=O)N2CCC(c3nccn3C(C)C)CC2)cc1 (stereo not given) | -20.71
O=C(c1cccnc1)N1CCCC1c1nc(O)cc(-c2ccccn2)n1 (stereo not given) | 120.2
CC(C)c1nnc(NC(=O)N(C)Cc2ccncc2)s1 | 78.38
O=C(NCc1cccnc1N1CCCCC1)c1ccc2[nH]nnc2c1 | 79.06

Structure (SMILES) | Percent Effect [%]
Cn1cc(-c2cc(-c3cnn(C)c3)n(CC(=O)NC3CC3)n2)cn1 | 98.73
Cc1cc(N2CCC(Cc3cnccn3)C2)ncn1 (stereo not given) | 100.8
Cc1ccccc1CN1CCC2(COCc3cnc(N(C)C)nc32)C1.O=C(O)C(F)(F)F (stereo not given) | -3.264
CC(Cn1cccn1)NCc1csc(-c2ccccc2F)n1 (stereo not given) | 0.9927
CNC(=O)[C@@]12CCO[C@@H]1CCN(S(=O)(=O)c1cc(C)cc(C)c1)C2 | 11.27
CCC1c2ccsc2CCN1C(=O)NCc1cc[nH]n1 (stereo not given) | 5.553
Cc1nn(C)c(N2CCOCC2)c1CNCc1ccccc1CO | 115.8
CC(C)c1nc(CNC2CCCN(c3cccnn3)C2)no1 (stereo not given) | 9.914
Cc1cc(C(=O)N2CCCC(n3cncn3)C2)c(C)n1CC1CC1 (stereo not given) | 127.1
Cc1cc(C)nc(CN(C)c2nc(C3CCCC3)nc3c2cnn3C)c1 | 180.1
CCS(=O)(=O)N1Cc2c(Cn3ccnc3)nn(C)c2C1 | -18.78
CC(C)C(CCO)NC(=O)Nc1cc(F)ccc1-n1cccn1 (stereo not given) | 1.933
CC(C)c1cnc(N2C[C@H](CO)C[C@H](CN3CCOCC3)C2)nc1 | -10.14
O=c1cc(CN(Cc2ccco2)C2CC2)nc2ccc(Br)cn12 | -5.391
c1ccc2c(Cc3nnc([C@H]4CCN(C5CCOCC5)C4)o3)c[nH]c2c1 | 1.602
O=C(c1ccccc1)N1Cc2nccn2CC(Cn2ncccc2=O)C1 (stereo not given) | 106.9
Cc1cc(=O)n(CC(=O)NC2CCCCC2)c2ccccc12 | -8.945
CCCN(CCC)Cc1nnsc1Cl | -13.3
Cc1cccc(CN2CCS(=O)(=O)[C@@H]3CCN(C(=O)C4CC4)CC[C@@H]32)n1.O=C(O)C(F)(F)F | 4.108
COc1c(CNCc2cccnc2OC2CCCC2)c(C)nn1C | 10.48
